The text below walks through data of PubChem BioAssay AID1259420 (Broad Institute, 2018).

Where “and” joins values, the source holds several entries; their conditions need not be identical. Equal entries are not always repeated. The campaign covered roughly 1,000 compounds. About 250 (25%) were called active. Inconclusive results (about 31%) are left out. A selection follows. Entries with a potency or affinity are not part of this list. Values without a mark were called inactive. How the calls were made is not given here.

This assay in a line: compound activity on host-cell Toxoplasma growth – dose response (AID 1259420).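 Further: host cells were HeLa; final incubation lasted 72 hours.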 The conditions noted are these: Toxoplasma gondii growth in host cells, no IFN-gamma.

Consider `CC(C)C#Cc1ccc([C@@H]2[C@@H](CO)N(C(=O)c3cccc(F)c3)[C@H]2C#N)cc1`, for which the max activity (at 19.5 µM unless noted) is -12.4% [at 10 µM].

Consider `CC(C)CC#Cc1ccc([C@H]2[C@@H](CO)N3C(=O)CN(C(=O)c4cccc(F)c4)C[C@@H]23)cc1`, for which the max activity (at 19.5 µM unless noted) is 25.4%.

Regarding `O=C(CC1CC1)N[C@H]1CN(C(=O)c2ccoc2)C[C@@H]2CCCO[C@H]21`, the max activity (at 19.5 µM unless noted) was -10.1% [at 10 µM].

With `CCc1c(C)sc2c1CCN(Cc1nc(-c3cccc(C)c3)oc1C)C2c1ccccc1` (centres undefined), the max activity (at 19.5 µM unless noted) was -7.44% [at 0.08 µM].

As to `O=C1CNC[C@@H]2[C@@H](c3ccc(C#Cc4cccnc4)cc3)[C@@H](CO)N12`, the max activity is 9.41% (at 2.6 µM) and -13% (at 10 µM).

On to `CC(C)(O)C#Cc1cccc(-c2n[nH]c(Cc3ccccc3)n2)c1`, for which the max activity (at 19.5 µM unless noted) is 21.1%.

For the compound `O=S(=O)(c1ccc2c(c1)CCCC2)N1CCC2(CC1)NCCN=C2NCc1ccc2c(c1)OCO2`, under “at 19.5 µM unless noted”, the max activity is -6.04% [at 0.08 µM].

`CCc1ccc(S(=O)(=O)N2CCC3(CC2)NCCN=C3NCc2cc(F)cc(F)c2)cc1`: for the setting “at 19.5 µM unless noted”, the max activity is -11.1% [at 0.08 µM].

Consider `Cc1ccc(CNC2=NCCNC23CCN(S(=O)(=O)c2ccc(Cl)s2)CC3)cc1`, for which, where the note is “at 19.5 µM unless noted”, the max activity was -6.39% [at 2.6 µM].

Regarding `Cc1cccc(CNC2=NCCNC23CCN(S(=O)(=O)c2ccc4c(c2)CCCC4)CC3)c1`, the max activity (at 19.5 µM unless noted) was -9.87%.

`CCc1ccccc1-c1cccc(-n2cnnc2)c1`: the max activity (at 19.5 µM unless noted) is 23.8% [at 10 µM].

Regarding `CCc1cc(C(=O)Nc2ccc(C)cc2-c2cc(C)[nH]n2)c2c(C)noc2n1`, the max activity (at 19.5 µM unless noted) is -5.68% [at 5 µM].

Consider `CN(C)CCN1CCOCC2(CCCN(C(=O)c3ccc4cc[nH]c4c3)C2)C1` (centres undefined), for which the max activity (at 19.5 µM unless noted) is -5.04% [at 2.6 µM].

For the compound `COCC1CN(Cc2cc(C)on2)Cc2c1cnn2CC1CC1` (centres undefined), the max activity (at 19.5 µM unless noted) is -5.27% [at 10 µM].

As to `COc1ccc(-n2c(C)c([N+](=O)[O-])c3ccc(O)cc32)cc1`, the max activity (at 19.5 µM unless noted) was 7.23% [at 1.2 µM].

For `COc1ccc(S(=O)(=O)N2CCCCN3[C@H](C2)[C@@H](c2ccc(C#CCC(C)C)cc2)[C@@H]3CO)cc1`, for the setting “at 19.5 µM unless noted”, the max activity is 29.4% [at 10 µM].

Regarding `COCCC(=O)C1Cc2nc(-c3ccccc3)sc2N1CC1CC1` (centres undefined), where the note is “at 19.5 µM unless noted”, the max activity was -9.12% [at 0.3 µM].

Regarding `O=C(C1CCCCC1)N1C[C@@H]2N[C@H](C1)C2c1ccc(-c2ccccc2F)cc1` (some centres undefined), the max activity (at 19.5 µM unless noted) is 13.7% [at 2.6 µM].

On to `C=CCN1C(=O)CC[C@H]2[C@@H]1CCN2S(=O)(=O)CC`, for which, for the setting “at 19.5 µM unless noted”, the max activity is -17.5% [at 10 µM].

As to `CCCNC(=O)N1C[C@@H]2N[C@H](C1)C2c1ccc(-c2ccc(OC)cc2)cc1` (some centres undefined), under “at 19.5 µM unless noted”, the max activity is 11.6% [at 21 µM].

Regarding `Cc1ccc(CN2CC3CN(Cc4cccc(F)c4)CC3C2)s1` (centres undefined), for the setting “at 19.5 µM unless noted”, the max activity is -13.6% [at 1.2 µM].

Regarding `Cc1cnc(N2CCC3(CCN(CC4CC4)C3=O)CC2)nc1`, where the note is “at 19.5 µM unless noted”, the max activity was -10.4%.

Take `COCC#Cc1ccc([C@@H]2[C@@H](CO)N3C(=O)CN(C(=O)c4ccncc4)C[C@@H]23)cc1`: where the note is “at 19.5 µM unless noted”, the max activity was -8.48% [at 10 µM].

As for `CC(C)[C@H](CO)Nc1nc(Nc2ccc(C(=O)O)c(Cl)c2)c2ncn(C(C)C)c2n1`, the max activity (at 19.5 µM unless noted) is -10.3% [at 10 µM].

As for `O=C(NCc1ccccc1)C1CC2(CO1)CN(C(=O)c1ccc(F)cc1)c1ccccc12` (centres undefined), under “at 19.5 µM unless noted”, the max activity is -16.3% [at 10 µM].

As for `O=C1N(CC2CC2)CCC12CCCN(Cc1cncc(Cl)c1)CC2` (centres undefined), the max activity (at 19.5 µM unless noted) is -16.7% [at 10 µM].

For the compound `N#C[C@@H]1N[C@H](CO)[C@H]1c1ccc(-c2cccc(F)c2)cc1`, the max activity (at 19.5 µM unless noted) is 13.1%.

As to `O=C(Nc1ccc(F)cc1)N1CC(=O)N2[C@@H](CO)[C@@H](c3ccc(C4=CCCC4)cc3)[C@@H]2C1`, the max activity (at 19.5 µM unless noted) is 14.9%.

Regarding `CS(=O)(=O)N1CCN(C2CCOCC2)CC(C(=O)O)C1` (centres undefined), under “at 19.5 µM unless noted”, the max activity was -14.9% [at 5 µM].

For the compound `COc1ccc(-c2nc(CN(c3ccccc3OC)S(=O)(=O)c3ccccc3)c(C)o2)cc1`, the max activity (at 19.5 µM unless noted) was -9.94% [at 0.6 µM].

With `CCOc1ccc(-c2nc(CN(c3ccc(OC)cc3)S(=O)(=O)c3cccs3)c(C)o2)cc1`, the max activity (at 19.5 µM unless noted) is 18.6% [at 10 µM].

Turning to `CC(C)Oc1ccc(NC(=O)c2nc3c(n2C(C)C)CCN(C(=O)c2ccccc2)C3)cc1`, the max activity (at 19.5 µM unless noted) is 12.7% [at 0.08 µM].

On to `CCOC(=O)c1nn(Cc2ccccc2)c2c1CN(C(=O)CN1CC(c3ccccc3)CC1=O)CC2` (centres undefined), for which the max activity (at 19.5 µM unless noted) is -13.6%.

As to `O=C(C1CCOCC1)N1CC(=O)N2[C@@H](CO)[C@@H](c3ccc(C#CC4CCCCC4)cc3)[C@@H]2C1`, the max activity (at 19.5 µM unless noted) was 14.6%.

Turning to `CC(C)C#Cc1ccc([C@H]2[C@@H](CO)N3C(=O)CN(C(=O)NC4CCCC4)C[C@H]23)cc1`, the max activity (at 19.5 µM unless noted) was -5.62% [at 10 µM].

For `Cc1nc2ccccc2n1CC(O)Cn1c2ccccc2c2ccccc21` (centres undefined), the max activity (at 19.5 µM unless noted) is -12.4%.

For the compound `O=C(Cc1cccnc1)N1CC(=O)N2[C@H](CO)[C@H](c3ccc(C#CC4CCCCC4)cc3)[C@H]2C1`, the max activity (at 19.5 µM unless noted) was -8.11% [at 0.3 µM].

Turning to `CN(C)C(=O)COCc1cncc2c1CCN(c1ccccn1)C2`, the max activity (at 19.5 µM unless noted) was -8.88% and 11.8%.

`Cc1ccccc1S(=O)(=O)N1CCCCN2[C@H](C1)[C@H](c1ccc(C#CCN(C)C)cc1)[C@@H]2CO`: the max activity (at 19.5 µM unless noted) is 20.9% [at 10 µM].

For `Clc1ccccc1CSc1nc(NC2CCCCC2)c2ccccc2n1`, the max activity (at 19.5 µM unless noted) is 12.5%.

As to `CS(=O)(=O)N1CC(=O)N2[C@H](CO)[C@@H](c3ccc(Br)cc3)[C@H]2C1`, the max activity (at 19.5 µM unless noted) is 4.03%.

As for `COc1cccc(-c2ccc(C3[C@H]4CNC[C@@H]3N4C(=O)NC3CCCCC3)cc2)c1` (some centres undefined), the max activity (at 19.5 µM unless noted) is 28.1%.

With `COc1cccc(-c2ccc(C3[C@H]4CNC[C@@H]3N4CC3CCCCC3)cc2)c1` (some centres undefined), the max activity (at 19.5 µM unless noted) is 15.2%.
